# From PubChem BioAssay (NCI)
# About 79,000 compounds went through this panel and 15% of them were active in at least one assay; those are over-represented in the sample as a whole. Activity calls are given as the source filed them. Rule as the data show it: active = growth inhibition above about 70%; inactive = the rest.
# Experiment: NCI Yeast Anticancer Drug Screen. Data for the sgs1 mgt1 strain (AID 161);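 also: 0% = growth of cultures given vehicle only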
# Conditions: S. cerevisiae sgs1 mgt1 strain, at 50.0 µM, active compounds read high
# Procedure, shortened: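 Test agents were incubated with a DNA-repair-mutant yeast strain. Growth was then read and compared against vehicle-treated controls.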
row,SMILES,growth inhibition
1,COc1ccc(C(=O)c2cc3c(ccc4ccccc43)oc2=O)cc1,7.2% (inactive)
2,CC(C)NC(=O)OCc1c(COC(=O)NC(C)C)c(S(=O)(=O)c2ccccc2)n2c1CCC2,-20.6% (inactive)
3,Cc1ccnc(NC(=O)Nc2ccccc2Cl)c1,1.3% (inactive)
4,c1ccc2c(c1)NC(N1CCCCC1)=Nc1ncncc1-2,7.75% (inactive)
5,O=S(O)CCCSSSCCCS(=O)O,45.5% (inactive)
6,CC(=O)c1ccccc1C(=O)O,-6.65% (inactive)
7,CC1(O)OC(=O)c2ccc3ccccc3c21 (configuration not stated),-9.35% (inactive)
8,CC(=O)CC(=O)Nc1cccc(C)n1,-14.3% (inactive)
9,CCCCCCCCCC(=O)Oc1cccc2onc(C)c12,-20.2% (inactive)
10,Cc1ccc(C(C)C)c(OC(=O)NCCCCCCNC(=O)Oc2cc(C)ccc2C(C)C)c1,10.7% (inactive)
11,CC1(C)CCC23CCC4(C)C(CCC5C6(C)CCC(=O)C(C)(C)C6CCC54C)C2C1OC3 (configuration not stated),-4.05% (inactive)
12,CN(C)S(=O)(=O)c1ccc(CCc2ccc(S(=O)(=O)N(C)C)cc2)cc1,-12.7% (inactive)
13,CC(=O)CC(C)(C)NC(=S)NCCO,2% (inactive)
14,C[n+]1c(/C=C/C=C/c2ccccc2)oc2ccccc21,-22.6% (inactive)
15,C/C(=C\Cc1cc(O)c(C)cc1O)CC/C=C(\C)Cc1cc(C)co1,-35.5% (inactive)
16,CCC(=O)Oc1ccc([N+](=O)[O-])cc1[N+](=O)[O-],49.3% (inactive)
17,O=[N+]([O-])c1ccc(N/N=C2\C=C(c3ccccc3)C(c3ccccc3)C2)c([N+](=O)[O-])c1 (configuration not stated),-9.25% (inactive)
